Laboratory results taken from PubChem BioAssay.
Active and inactive are the calls of the source.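 How the source made its calls: active means thallium flux through the channel raised or lowered by more than 3 SD from vehicle-only wells, actives on both sides; inactive means the rest.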

tested on: F380Y/beta1; test: BK channel mutant inhibitors and activators – cell-based, U2OS BacMam, thallium flux, beta subunits, selectivity assay, profiling panel (AID 1259406); conditions: U2OS BacMam BK variants, at 30 µM;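 further: initial slope of Thallos dye fluorescence rise after thallium is added; log ratio against the mean of 0.3% DMSO vehicle wells on the same plate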

Log fold change Tl+ flux, active:
Cc1ccc(S(=O)(=O)NC(=O)Nc2nc(-c3ccc(C)c(Cl)c3)c(C)s2)cc1 0.176
COC(=O)CC1(C(=O)OC)Oc2ccc(Br)cc2C(=O)N1c1cccc(Cl)c1Cl (stereo not given) 0.188
CCOC(=O)c1ccc(N2CCOCC2)c(N=Cc2cc(Cl)cc(Cl)c2O)c1 0.162
Oc1c(Cl)cc(Cl)cc1C=Nc1nccs1 0.153
O=C1c2cc(S(=O)(=O)O)ccc2CCC1S(=O)(=O)O (stereo not given) 0.132
CN(C)c1ccc(C=NNC(N)=S)c(Cl)c1 0.329

Log fold change Tl+ flux, inactive:
COC(=O)c1ccc(C=Cc2cccc(Cl)c2)s1 -0.0156
COc1ccc(C(=O)NNC(=O)c2c(OC)cc(C(F)(F)F)cc2C(F)(F)F)cc1 0.017
Cn1c(SCCS(=O)(=O)c2ccc(OC(F)(F)F)cc2)nnc1C(F)(F)F -0.00843
O=C(O)c1cccc(CSc2cccs2)c1 0.0279
Cc1onc(-c2c(Cl)cccc2Cl)c1C1=NCCO1 -0.0222
CCOC(=O)c1cc(CC)sc1NC(=O)C(Cl)(Cl)Cl 0.0314
Cc1nn(-c2ccccc2)nc1C(=O)NNC(=O)CSCc1cccc2ccccc12 0.0449
Cc1oc(S(=O)(=O)N2CCOCC2)cc1C(=O)Nc1ccc(F)cc1 -0.00781
CCCn1c(=O)c(Br)cn(-c2ccccc2C)c1=O -0.0448
CCOC(=O)Cn1c(-c2c(Cl)cccc2Cl)noc1=O -0.00728
Cc1nn(C)c(NCc2cccs2)c1[N+](=O)[O-] 0.00245
Nc1ccc(Cl)cc1-c1nc2ccccc2[nH]1 -0.0427
Cc1c(C(=O)Nc2ccc(N3CCOCC3)c(Cl)c2)cnn1-c1ccc(F)cc1 -0.00879
CC(=O)OCC(OC(C)=O)C(OC(C)=O)C(OC(C)=O)C(C#N)OC(C)=O (stereo not given) -0.00373
C#CC1(NC(=O)c2ccc(-c3ccc(CC)cc3)cc2)CCCCC1 0.0082
Cc1cnc(N)c(C)n1 0.0374
O=C(CC(=O)NNC(=O)c1ccc(F)cc1)NNC(=O)c1ccc(F)cc1 -0.0109
Cc1ccccc1C=C1N=C(c2ccccc2)OC1=O 0.0199
O=C(CCn1nc(-c2ccc(F)cc2)ccc1=O)NCc1ccccc1 0.0341
N=c1c(C(N)=O)cc2c(=O)n3ccccc3nc2n1Cc1ccco1 -0.0185
Cc1nn(-c2ccccc2)nc1CNC(=O)COc1ccccc1 -0.0688
Cc1cc(C)n2nc(Sc3ncccc3[N+](=O)[O-])nc2n1 -0.0122
CCOC(=O)NN=C(C)C(C)=NNC(=O)OCC -0.0656
CC(C)(C)NC(=O)NCCO -0.0332
Cc1ccccc1S(=O)(=O)NCc1ccc(N2CCN(C)CC2)cc1 -0.00969
CN(C1CCCCC1)S(=O)(=O)c1cccs1 -0.00759
O=C(CN1c2ccccc2Sc2ccccc21)NN=Cc1ccco1 0.0239
CC(=O)Nc1ccc(OCC(=O)N2CCN(c3ncc(C(F)(F)F)cc3Cl)CC2)cc1 0.0214
Cc1ccc(S(=O)(=O)Oc2c(Cc3ccccc3)c(=O)n(C)c3ccccc23)cc1 -0.00429
CCN1CCC(O)(C#Cc2ccccc2)CC1 0.0157
O=C(OCCSc1sccc1[N+](=O)[O-])c1ccc(Cl)cc1 -0.009
Cc1cc(NC(=O)Nc2nc(-c3ccc(C)c(Cl)c3)c(C)s2)c(C(F)(F)F)o1 0.0378
COCCCNC(=O)C(C#N)=CN(C)C -0.0601
CC(C)=CC(C)=NNc1c([N+](=O)[O-])cc(C(F)(F)F)cc1[N+](=O)[O-] 0.0383

tested on: F380Y/beta2Delta; test: as above; conditions: U2OS BacMam BK variants, at 30 µM

Log fold change Tl+ flux, inactive:
COC(=O)c1ccc(C=Cc2cccc(Cl)c2)s1 -0.00709
COc1ccc(C(=O)NNC(=O)c2c(OC)cc(C(F)(F)F)cc2C(F)(F)F)cc1 -0.00926
Cn1c(SCCS(=O)(=O)c2ccc(OC(F)(F)F)cc2)nnc1C(F)(F)F -0.0119
O=C(O)c1cccc(CSc2cccs2)c1 0.0398
Cc1onc(-c2c(Cl)cccc2Cl)c1C1=NCCO1 -0.0541
CCOC(=O)c1cc(CC)sc1NC(=O)C(Cl)(Cl)Cl -0.028
Cc1nn(-c2ccccc2)nc1C(=O)NNC(=O)CSCc1cccc2ccccc12 0.0266
Cc1oc(S(=O)(=O)N2CCOCC2)cc1C(=O)Nc1ccc(F)cc1 -0.0147
Cc1ccc(S(=O)(=O)NC(=O)Nc2nc(-c3ccc(C)c(Cl)c3)c(C)s2)cc1 0.0427
CCCn1c(=O)c(Br)cn(-c2ccccc2C)c1=O -0.0565
CCOC(=O)Cn1c(-c2c(Cl)cccc2Cl)noc1=O -0.0091
Cc1nn(C)c(NCc2cccs2)c1[N+](=O)[O-] 0.0628
Nc1ccc(Cl)cc1-c1nc2ccccc2[nH]1 -0.0974
COC(=O)CC1(C(=O)OC)Oc2ccc(Br)cc2C(=O)N1c1cccc(Cl)c1Cl (stereo not given) -0.0998
Cc1c(C(=O)Nc2ccc(N3CCOCC3)c(Cl)c2)cnn1-c1ccc(F)cc1 -0.0427
CC(=O)OCC(OC(C)=O)C(OC(C)=O)C(OC(C)=O)C(C#N)OC(C)=O (stereo not given) 0.0398
C#CC1(NC(=O)c2ccc(-c3ccc(CC)cc3)cc2)CCCCC1 0.0141
Cc1cnc(N)c(C)n1 0.0872
CCOC(=O)c1ccc(N2CCOCC2)c(N=Cc2cc(Cl)cc(Cl)c2O)c1 0.0876
O=C(CC(=O)NNC(=O)c1ccc(F)cc1)NNC(=O)c1ccc(F)cc1 0.0456
Cc1ccccc1C=C1N=C(c2ccccc2)OC1=O 0.0497
O=C(CCn1nc(-c2ccc(F)cc2)ccc1=O)NCc1ccccc1 0.06
N=c1c(C(N)=O)cc2c(=O)n3ccccc3nc2n1Cc1ccco1 0.0123
Cc1nn(-c2ccccc2)nc1CNC(=O)COc1ccccc1 -0.0499
Cc1cc(C)n2nc(Sc3ncccc3[N+](=O)[O-])nc2n1 -0.0308
CCOC(=O)NN=C(C)C(C)=NNC(=O)OCC -0.0255
CC(C)(C)NC(=O)NCCO 0.0577
Cc1ccccc1S(=O)(=O)NCc1ccc(N2CCN(C)CC2)cc1 0.0214
CN(C1CCCCC1)S(=O)(=O)c1cccs1 -0.0383
O=C(CN1c2ccccc2Sc2ccccc21)NN=Cc1ccco1 -0.0113
CC(=O)Nc1ccc(OCC(=O)N2CCN(c3ncc(C(F)(F)F)cc3Cl)CC2)cc1 0.00987
Cc1ccc(S(=O)(=O)Oc2c(Cc3ccccc3)c(=O)n(C)c3ccccc23)cc1 -0.0297
CCN1CCC(O)(C#Cc2ccccc2)CC1 -0.0113
O=C(OCCSc1sccc1[N+](=O)[O-])c1ccc(Cl)cc1 0.0128
Cc1cc(NC(=O)Nc2nc(-c3ccc(C)c(Cl)c3)c(C)s2)c(C(F)(F)F)o1 0.0304
CC(C)=CC(C)=NNc1c([N+](=O)[O-])cc(C(F)(F)F)cc1[N+](=O)[O-] 0.0202

Log fold change Tl+ flux, active:
Oc1c(Cl)cc(Cl)cc1C=Nc1nccs1 0.108
COCCCNC(=O)C(C#N)=CN(C)C -0.103
O=C1c2cc(S(=O)(=O)O)ccc2CCC1S(=O)(=O)O (stereo not given) 0.167
CN(C)c1ccc(C=NNC(N)=S)c(Cl)c1 0.177
